According to PubChem BioAssay (NCI):
Compounds without any hit were thinned out: in the full panel of roughly 83,000, 20% have a hit.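 The test compound was applied at a single concentration to cells in 96-well plates for 48 hours, and percent growth was recorded.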 Values without a mark were called inactive. The source made the active and inactive calls. The calls were made as follows: active = growth percent below 10; inactive = the rest.

How the values were obtained:
Experiment in all cases: NCI-60 one-dose screen, 48 h (100 = growth as untreated, 0 = no growth, -100 = all killed)
Conditions in all cases: 10 µM unless noted
DU-145 prostate = system: DU-145 prostate
K-562 leukemia = system: K-562 leukemia
MALME-3M melanoma = system: MALME-3M melanoma
MDA-MB-231 breast = system: MDA-MB-231 breast
RXF 393 renal = system: RXF 393 renal
SF-268 CNS = system: SF-268 CNS
SF-295 CNS = system: SF-295 CNS
SF-539 CNS = system: SF-539 CNS
UACC-257 melanoma = system: UACC-257 melanoma
M14 melanoma = system: M14 melanoma
HCT-15 colon = system: HCT-15 colon
HT29 colon = system: HT29 colon
SNB-75 CNS = system: SNB-75 CNS
SNB-19 CNS = system: SNB-19 CNS
U251 CNS = system: U251 CNS
PC-3 prostate = system: PC-3 prostate
SK-MEL-5 melanoma = system: SK-MEL-5 melanoma
UACC-62 melanoma = system: UACC-62 melanoma
LOX IMVI melanoma = system: LOX IMVI melanoma
SK-MEL-28 melanoma = system: SK-MEL-28 melanoma

Row | SMILES | growth (DU-145 prostate) | growth (K-562 leukemia) | growth (MALME-3M melanoma) | growth (MDA-MB-231 breast) | growth (RXF 393 renal) | growth (SF-268 CNS) [%] | growth (SF-295 CNS) | growth (SF-539 CNS) | growth (UACC-257 melanoma) | growth (M14 melanoma) | growth (HCT-15 colon) | growth (HT29 colon) | growth (SNB-75 CNS) | growth (SNB-19 CNS) [%] | growth (U251 CNS) | growth (PC-3 prostate) | growth (SK-MEL-5 melanoma) | growth (UACC-62 melanoma) | growth (LOX IMVI melanoma) | growth (SK-MEL-28 melanoma)
1 | O=c1ccn2nc3ccccc3c2[nH]1 | 128% | 98.5% | 86.7% | 91.3% | 123% | 110 | 118% | 95.9% | 130% | 98.6% | 91.7% | 96.1% | 85.2% | 95.5 | 96.4% | 88% | 96% | 92.5% | 96.3% | 182%
2 | CC/C=C\C[C@H](O)C/C=C1/C(=O)C=C[C@@H]1C/C=C\CCCC(=O)OC | 20.2% | 2.74% (active) | 9.07% (active) | 11.9% | -19.6% (active) | 15.1 | -1.98% (active) | 7.57% (active) | -17.5% (active) | -1.46% (active) | -20.3% (active) | -54.7% (active) | 57.8% | 35.2 | -72.8% (active) | -11.3% (active) | -84.7% (active) | -40.3% (active) | -76.9% (active) | -34.3% (active)
3 | N=c1sc(Cc2ccc(Cl)cc2)cn1CC(=O)c1ccc(F)cc1 | 78.3% | 25.6% | 87.4% | 79.7% | 82.3% | 81.8 | 64.7% | 85.5% | 77.5% | 43.1% | 50.4% | 70.6% | 90.3% | 88 | 79.4% | 75.5% | 62.7% | 9.38% (active) | 33.2% | 87.6%
4 | Cc1nc2ccccc2n1CC1NC(=O)NC1=O (stereo not given) | 110% | 99.9% | 102% | 102% | 103% | 96.1 | 107% | 99.4% | 99.1% | 105% | 104% | 105% | 78.7% | 98.4 | 103% | 96.2% | 100% | 98.4% | 95.6% | 99.4%
5 | O=C1/C(=C/c2ccc(F)cc2)C=C(c2ccccc2)N1CCc1ccccc1 | 81.6% | 71.4% | 39.1% | 57.5% | 56.2% | 74.2 | 35.9% | 79.5% | 38.6% | 46% | 77.9% | 63.2% | -10.5% (active) | 45.1 | 46.9% | 51.2% | 73% | 50.1% | 70.7% | 72.6%
6 | O=C(O)C1CCC(=O)N1C(=O)OCc1ccccc1 (stereo not given) | 117% | 92.4% | 96.2% | 112% | 96.6% | 111 | 106% | 96.9% | 95.4% | 102% | 97.3% | 101% | 80.9% | 97.8 | 102% | 100% | 105% | 87% | 98% | 140%
7 | O=C(N=c1oc2ccccc2cc1-c1cc2ccccc2[nH]1)c1ccc(Cl)cc1 | 51.3% | 26.5% | 94.1% | 51.2% | 59.9% | 35.5 | 60.3% | 52.8% | 98.7% | 79.7% | 25.7% | 65.7% | 53.6% | 32.6 | 28.9% | 27.2% | 96.1% | 63.1% | 60.5% | 95.3%
8 | COc1ccc(C2C(c3nn[nH]n3)=C(N)Oc3c2ccc2ccccc32)cc1 (stereo not given) | 88% | 19.2% | 63.7% | 31.5% | 76.3% | 72.1 | 77.8% | 73.7% | 89.8% | 58.4% | 35% | 127% | 39.9% | 67.3 | 73.3% | 65.5% | 57.5% | 45.9% | 63.5% | 57.4%
9 | O=C1CCc2c(sc3[nH]c(=S)n(-c4ccc(OC(F)(F)F)cc4)c(=O)c23)C1 | 81.2% | 18% | 68% | 61.4% | 37.3% | 25.6 | 17.2% | 19% | 85.9% | 59.6% | 40.4% | 104% | 27.4% | 17.1 | 21.6% | 16.1% | 22.6% | 10.8% | 20.6% | 43.2%
10 | Cc1cc(=O)oc2c1ccc1oc(C#N)c(C)c12 | 102% | 108% | 97.2% | 107% | 113% | 99.9 | 102% | 98.9% | 105% | 100% | 98.9% | 93.4% | 92.9% | 99.9 | 99.4% | 90.4% | 100% | 99.9% | 88.2% | 96.5%
11 | Cc1cc(NCCCCNc2ccnc3cc(Cl)ccc23)nc(Nc2ccc(C(=O)N3CCCC3)cc2)n1 | 48.3% | -24.6% (active) | -70.4% (active) | -22.2% (active) | 32.4% | 15.7 | 3.67% (active) | -68.6% (active) | -70.6% (active) | -73.9% (active) | 7.18% (active) | -2.28% (active) | -9.47% (active) | 30.5 | -7.46% (active) | 35.6% | -100% (active) | -33.6% (active) | -90.9% (active) | -72.8% (active)
12 | COc1cccc(Nc2nccc(Nc3ccc4[nH]ncc4c3)n2)c1 | -59.1% (active) | -9.77% (active) | -48.7% (active) | 15% | 18.4% | 26.3 | 16.2% | 13.9% | 11.2% | -74.2% (active) | -26.6% (active) | -58.3% (active) | 30.3% | 24.1 | -93.7% (active) | -81.2% (active) | -83.6% (active) | -56.7% (active) | -66.9% (active) | -42.6% (active)
13 | COc1cccc(/C=C/C(=O)c2c(C)nc3ccccc3c2/C=C/c2ccc(C)cc2)c1OC | 52.3% | 17.3% | 79.1% | 63.8% | 53.8% | 70.3 | 65.7% | 72.8% | 67.5% | 73.7% | 19% | 29.7% | 42.4% | 70.2 | 55.3% | 43.4% | 66% | 43.6% | 39% | 40.9%
14 | N/C(=N/N=C/c1ccccc1)N/N=C\c1ccccc1 | 73.6% | 21.8% | 67.4% | 76.3% | 24.8% | 76 | 66.9% | 58% | 68.5% | 26.8% | 44.1% | 27.7% | 67.1% | 74.6 | 50.2% | 64.3% | 34.1% | 70.5% | 62.1% | 71.9%
15 | N=C1C(c2nc(-c3ccc(Br)cc3)cs2)=C(O)CN1CC1CCCO1 (stereo not given) | 69.7% | 64.1% | 112% | 90.9% | 83% | 87.9 | 91.5% | 81.4% | 84.3% | 91.5% | 89.5% | 97.5% | 78.5% | 87.4 | 74.9% | 7.86% (active) | 102% | 105% | 60.7% | 107%
